# JMJD2A Tudor = qHTS Assay for Inhibitors of JMJD2A-Tudor Domain; Lysine-specific demethylase 4A (Homo sapiens), O75164; AlphaScreen JMJD2A-Tudor / H3K4me3 peptide binding; Potency, µM (doses to about 114 µM), for the others: at the top dose activity change, negative = inhibition, hits mostly inhibitors; 390,000 compounds, 4.4% hits; AID 504339, 2011; also: potency is read from the fitted curve at half-maximal effect; % is scaled to controls: 0 for no effect and ±100 for the full control effect; nearly all actives have a fitted effect of over 50% in size
# Target sequence (O75164 whole entry, looked up, the tested form may be a part): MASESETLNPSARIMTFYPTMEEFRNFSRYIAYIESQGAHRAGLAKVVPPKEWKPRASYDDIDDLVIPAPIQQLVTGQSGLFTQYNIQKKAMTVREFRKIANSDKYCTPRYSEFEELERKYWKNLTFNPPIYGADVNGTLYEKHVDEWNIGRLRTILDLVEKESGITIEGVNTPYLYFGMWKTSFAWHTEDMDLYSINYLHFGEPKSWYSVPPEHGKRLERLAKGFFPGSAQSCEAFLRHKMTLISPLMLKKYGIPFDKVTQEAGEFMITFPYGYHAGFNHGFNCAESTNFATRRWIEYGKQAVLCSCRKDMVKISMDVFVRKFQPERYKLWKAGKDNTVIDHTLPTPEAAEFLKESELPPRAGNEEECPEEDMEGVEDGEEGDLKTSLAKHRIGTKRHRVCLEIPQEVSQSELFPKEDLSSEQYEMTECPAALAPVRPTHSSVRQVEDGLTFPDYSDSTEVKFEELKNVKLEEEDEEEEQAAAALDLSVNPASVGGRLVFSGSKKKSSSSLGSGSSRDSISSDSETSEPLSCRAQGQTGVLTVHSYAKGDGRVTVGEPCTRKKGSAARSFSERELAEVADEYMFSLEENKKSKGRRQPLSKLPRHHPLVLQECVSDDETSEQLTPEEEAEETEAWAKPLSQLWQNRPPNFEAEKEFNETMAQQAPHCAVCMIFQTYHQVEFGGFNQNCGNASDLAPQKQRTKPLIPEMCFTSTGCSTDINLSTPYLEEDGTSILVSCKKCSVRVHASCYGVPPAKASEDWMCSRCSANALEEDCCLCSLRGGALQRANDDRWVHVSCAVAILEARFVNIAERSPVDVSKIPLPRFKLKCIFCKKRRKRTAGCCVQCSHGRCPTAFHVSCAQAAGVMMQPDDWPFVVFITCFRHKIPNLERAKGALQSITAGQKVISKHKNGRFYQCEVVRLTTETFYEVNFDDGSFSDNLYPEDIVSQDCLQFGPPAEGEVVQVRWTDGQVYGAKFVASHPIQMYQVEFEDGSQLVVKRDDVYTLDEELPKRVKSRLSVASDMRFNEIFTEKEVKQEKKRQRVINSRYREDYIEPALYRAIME
# CtBP-E1A inh = qHTS Assay for Inhibitors of the CtBP/E1A Interaction | activity change, % (no concentration beside the values) | 340,000 compounds, 0.49% hits | AlphaScreen GST-E1A/His-CtBP binding, 1536-well; hits give low values | AID 651724, 2012; in the data active = activity change below about -65%; inconclusive = mostly about -30% to -63%; also: % is scaled to controls: 0 for no effect and ±100 for the full control effect
#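 GST-E1A and His-tagged CtBP (125 nM each as 5X stock) were preincubated with pin-transferred compound for 2 h at 37 °C in the dark, then glutathione donor and nickel acceptor beads were added for 1 h before AlphaScreen reading.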
# HP1b binding inh = HTS for Inhibitors of HP1-beta Chromodomain Interactions with Methylated Histone Tails; Chromobox protein homolog 1 (Homo sapiens), P83916; AlphaScreen HP1-beta / biotin-H3K9me3 peptide binding; Potency, µM (series often up to 114 µM), for the others: top-dose activity change, negative = inhibition, usual class: inhibitors; 390,000 compounds, 0.56% hits; AID 540317, 2011; also: potency is read from the fitted curve at half-maximal effect; nearly all actives have a fitted effect of over 70% in size
#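 AlphaScreen: HP1-beta (50 nM) preformed 30 min with biotin-H3(1-18)K9me3 peptide (50 nM) in PBS pH 7.4, 0.01% Tween-20. Compound added for 30 min at RT, then streptavidin donor/nickel chelate acceptor beads (10 ug/mL) for 30 min.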
# G9a inh = qHTS Assay for Inhibitors of Histone Lysine Methyltransferase G9a. 350,000 compounds, 8.8% hits. Potency, µM (top dose mostly 102 µM), inactives show at the top dose activity, negative = inhibition, usual class: inhibitors. G9a H3K9 monomethylation, AlphaScreen, 2 h. AID 504332, 2011; also: potency is read from the fitted curve at half-maximal effect; % is scaled to controls: 0 for no effect and ±100 for the full control effect; nearly all actives have a fitted effect of over 75% in size
#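 Quantitative HTS format: methyltransferase activity on a biotin-tagged H3K9 peptide is measured by AlphaScreen, using a rabbit anti-monomethyl-H3K9 antibody with streptavidin donor and anti-IgG acceptor beads. Final levels are 20 nM enzyme, 500 nM peptide, 20 uM SAM; 2 h RT.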
# Six1-Eya2 inh = qHTS Assay for Inhibitors of the Six1/Eya2 Interaction | AID 651725, 2012 | 360,000 compounds, 0.56% hits | Homeobox protein SIX1 (Homo sapiens) + Protein phosphatase EYA2 (Homo sapiens), … | activity change, % (test concentration not listed) | AlphaScreen GST-Six1/His-Eya2 binding, biochemical; hits give low values; in the data active = activity change below about -65%; inconclusive = mostly about -30% to -63%; also: % is scaled to controls: 0 for no effect and ±100 for the full control effect
#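 Homogeneous AlphaScreen proximity assay pairing GST-Six1 with His-tagged Eya2 (added as 5X mix: 250 nM and 500 nM) in 50 mM Tris pH 8.0, 300 mM NaCl, 1 mM TCEP. Glutathione donor and nickel acceptor beads; 1 h, 37 °C, dark.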
# BAZ2B inh = qHTS Assay for Inhibitors of BAZ2B; Bromodomain adjacent to zinc finger domain protein 2B (Homo sapiens), Q9UIF8; AlphaScreen BAZ2B-H3K14Ac peptide displacement; Potency, µM (doses to about 114 µM), for inactives: at the highest dose activity change, negative = inhibition, actives largely listed as inhibitors; 360,000 compounds, 4.4% hits; AID 504333, 2011; also: potency is read from the fitted curve at half-maximal effect; % is scaled to controls: 0 for no effect and ±100 for the full control effect; nearly all actives have a fitted effect of over 60% in size
#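 In this displacement format the biotinylated H3(5-23) peptide acetylated at Lys14 serves as ligand at 50 nM, with BAZ2B at 50 nM in PBS pH 7.4 containing 0.01% Tween-20. Donor and acceptor beads are 10 ug/mL final.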
# The depositor's hits bear a star; u = inconclusive; x = not tested or not shown; [ ] = dose if it differs, or a comment. The list is not random: actives were taken first. Their share in the collection is about 10%. Unless noted, calls follow the shape of the dose curve; as a rule, active = well fitted inhibition curve with a large enough effect; inconclusive = small, poorly fitted or top-dose-only effect; inactive = no such curve, though single readings can be large or run the other way.
SMILES,JMJD2A Tudor,CtBP-E1A inh,HP1b binding inh,G9a inh,Six1-Eya2 inh,BAZ2B inh
O=C(c1ccco1)N1CCC2(CCCN(Cc3ccccc3)C2)CC1,x,x,x,4.2%[12.7 µM],x,x
Cc1ccsc1C1CC(=O)Nc2ccccc2S1 (centres undefined),-14.8%,-0.7,31.2%,-4.6%,-4.9,-24.2%
Cc1cn[nH]c1,u,8.7,5.2%,18.9µM*,-1.6,5.2%
CCCC(C)c1nnc(NC(=O)C(=O)OCC)s1 (centres undefined),17.8µM*,0.0,u,u,1.1,56.2µM*
CC(C)CCOc1ccc(C(=O)CCNC(C)C(=O)O)cc1 (centres undefined),x,x,x,5.62µM*,x,-1.9%
Cc1ccc(NC(=O)C(C)SCc2nc3sc4c(c3c(=O)[nH]2)CCCC4)nc1 (centres undefined),0.3%,6.4,37.9%,-10.2%,1.5,-21.4%
Cc1[nH]c2ccc(F)cc2c(=O)c1SC(F)(F)C(F)C(F)(F)F (centres undefined),-9.4%,1.2,27.9%,31.6µM*,-0.2,9.6%
COCCOc1ccc(C(F)(F)F)cc1NC(=O)Cc1ccc(S(=O)(=O)N2CCOCC2)s1,-17.9%,-5.3,23.7%,-4.4%[0.501 µM],-2.9,-4.6%
O=C(c1cccc(F)c1)N1CCN(CC2CC3C=CC2C3)CC1 (centres undefined),5.62µM*,3.3,u,10µM*,-17.0,50.1µM*
CCOC(=O)Nc1sc2c(c1C#N)CCC(C)C2 (centres undefined),4.8%,1.9,19.8%,-3.5%[59 µM],-2.1,14.4%
CCCCCCCCCCOC(=O)NC1CCS(=O)(=O)C1 (centres undefined),6.2%,-9.1,47.1%,21.8%,3.1,-0.3%
COc1cccc(-c2coc3c(C)c4oc(=O)c(CCC(=O)O)c(C)c4cc23)c1,-35.8%,-87.6*,-2.3%[57 µM],-15.4%,u,-33.1%
Cc1ccccc1C(=O)NNC(=O)c1cccn1C,-15.6%,-6.8,-5.6%,-0.6%,2.4,3.8%
COc1cccc(C2C(C(=O)c3cc4cccc(OC)c4o3)=C(O)C(=O)N2c2cc(C)on2)c1OC (centres undefined),u,-2.6,-10.7%,6.7%[12.7 µM],4.4,-28.6%
Cc1cc(NS(=O)(=O)c2ccc(NC(=O)c3ccc(Cl)nc3)cc2)nc(C)n1,x,-8.3,x,x,4.3,x
CCOC(=O)c1cc(C)[nH]c(=S)c1C#N,6.31µM*,0.1,-13.9%,-1.0%[0.501 µM],-5.1,u
CN1COc2ccc3ccccc3c2C1,-10.4%,-0.4,43.4%,2.24µM*,6.3,u
O=C1c2oc3ccc(F)cc3c(=O)c2C(c2ccncc2)N1CCN1CCOCC1 (centres undefined),x,x,x,50.1µM*,x,4.4%
Cc1ccc(Nc2ccncc2S(N)(=O)=O)cc1,-0.6%,x,50.6%,x,0.7,x
COc1cc(C(=O)Nc2ccc3oc(-c4ccccc4)nc3c2)cc(OC)c1OC,-26.8%,x,20.5%,u,x,-18.8%
COc1ccccc1C(=O)N/N=C/c1ccc2c(c1)OCO2,-3.4%,-1.1,22.2%,8.5%,1.6,5.3%
COc1ccc(-c2nc(S(=O)(=O)c3ccccc3)c(N3CCOCC3)o2)cc1,79.4µM*,-12.9,-1.4%,u,0.7,-29.2%
CCCCN1CCC(n2c(=O)[nH]c3ccccc32)CC1,x,x,x,9.47µM*,x,x
COc1ccccc1N1CCN(c2ccc3c(c2)S(=O)(=O)c2cccc(C(=O)NCc4cccc(F)c4)c2C3=O)CC1,x,-4.9,x,x,0.9,x
COc1ccc(N2CCN(CCCNC(=O)c3c(C)nn(-c4ccc(F)cc4)c3-n3cccc3)CC2)cc1,u,x,-11.2%,4.47µM*,x,50.1µM*
CCOc1cc(C2CC(=O)N3CN(C4CCCCC4)CSC3=C2C#N)ccc1O (centres undefined),79.4µM*,-5.5,u,2.24µM*,5.7,-25.0%

# Source: PubChem BioAssay
